# Compound activity as filed in PubChem.
# MEP2-GFP yeast = alters MEP2-GFP fluorescence in TOR pathway yeast screen; 330,000 compounds, 0.51% hits; S. cerevisiae MEP2-GFP strain, flow cytometry GFP, 3 h; 100% = DMSO control level; GFP response vs DMSO, % at 10 µM;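 active = GFP response versus DMSO above a set limit, roughly screen mean plus 3 SD, cut at about 180% in these data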;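 also: median GFP fluorescence of the barcode-gated MEP2-GFP cells per well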
# RPL19A TOR yeast = yeast TOR pathway RPL19A-GFP modulation; S. cerevisiae RPL19A-GFP strain, flow cytometry, 3 h; active compounds read low; percent response vs DMSO, % at 10 µM; 330,000 compounds, 0.3% hits;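 active = percent response vs DMSO below 50%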;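 also: median channel GFP fluorescence of the barcoded RPL19A-GFP strain; ratio of sample median GFP to plate DMSO average so 100% = DMSO; lower means less RPL19A-GFP as with rapamycin TOR inhibition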
# CIT2-GFP yeast = alters CIT2-GFP fluorescence in TOR pathway yeast screen. S. cerevisiae CIT2-GFP strain, flow cytometry, 3 h; 100 means same as DMSO wells. GFP response vs DMSO, % at 10 µM. 320,000 compounds, 0.065% hits;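 active = GFP response relative to DMSO above a set limit, near the screen mean plus 3 SD, cut at about 150% in these data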;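 also: ratio of well median GFP fluorescence to mean of DMSO wells on the plate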
# AGP1-GFP MLPCN = yeast TOR pathway AGP1-GFP modulation | S. cerevisiae AGP1-GFP multiplex flow cytometry, 3 h; GFP as percent of DMSO wells | GFP response vs DMSO, % at 10 µM | 320,000 compounds, 0.02% hits | AID 2066;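 active = GFP response relative to DMSO above a set limit, near screen average plus 3 SD, cut at about 150% in these data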;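 also: median GFP channel fluorescence of the gated AGP1 strain per well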
# LAP4-GFP MLPCN = modulators of TOR pathway LAP4-GFP in S. cerevisiae; GFP response vs DMSO, % at 10 µM; S. cerevisiae LAP4-GFP multiplex, flow cytometry GFP, 3 h; median GFP as percent of DMSO wells; 320,000 compounds, 0.34% hits;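 active = GFP response vs DMSO above a set limit, about the screen mean plus 3 SD, cut at about 150% in these data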
# LAP4-GFP pick2 = reconfirmed LAP4-GFP TOR pathway modulator in yeast; S. cerevisiae LAP4-GFP strain, flow cytometry GFP, 3 h; GFP response vs DMSO, % at 10 µM; 590 compounds, 20% hits; shares compounds with LAP4-GFP MLPCN;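 active = GFP signal as percent of the solvent control above about 150%, meaning raised reporter expression, limit read from the data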;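 also: ratio of well median GFP fluorescence to plate DMSO mean so 100% = DMSO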
# MEP2 cherry2 = second confirmation of modulators of TOR reporter MEP2-GFP in yeast | shares compounds with LAP4-GFP MLPCN | S. cerevisiae MEP2-GFP strain, flow cytometry GFP, 3 h | GFP response vs DMSO, % at 10 µM | 590 compounds, 10% hits;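 active = GFP signal above 150% of the solvent control wells, that is a rise of more than half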;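 also: median channel GFP fluorescence of all gated yeast cells per well; ratio of median GFP to plate DMSO average so 100% = DMSO level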
# RPL19A-GFP pick2 = yeast RPL19A-GFP TOR reporter modulation, second cherry pick. shares compounds with LAP4-GFP MLPCN. GFP response vs DMSO, % at 10 µM. AID 2623. S. cerevisiae RPL19A-GFP strain, flow cytometry GFP, 3 h; active compounds read low; 100% means same as DMSO wells. 590 compounds, 3% hits;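 active = under 65% GFP response relative to DMSO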;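 also: median GFP channel fluorescence per well over the all cells gate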
# CIT2 GFP CP2 = reconfirmed modulator of CIT2-GFP TOR reporter in yeast; GFP response vs DMSO, % at 10 µM; S. cerevisiae CIT2-GFP strain, flow cytometry GFP, 3 h; DMSO control wells read 100%; shares compounds with LAP4-GFP MLPCN; 590 compounds, 8% hits;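 active = GFP response vs DMSO above about 150%, limit read from the data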;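 also: median green fluorescence per well over all gated yeast cells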
# AGP1 GFP CP2 = reconfirmed modulator of AGP1-GFP TOR reporter in yeast. shares compounds with LAP4-GFP MLPCN. S. cerevisiae AGP1-GFP strain, flow cytometry GFP, 3 h. percent response vs DMSO, % at 10 µM. 590 tested, under 10 active. AID 2643;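 active = over 150 percent of DMSO response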;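 also: median GFP channel fluorescence over all cells without mother daughter split; sample median GFP divided by mean DMSO control so 100% equals DMSO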
# s288c autofluor = yeast s288c autofluorescence artifact, counter-screen; fluorescence change (kMESF span) at 33 µM; shares compounds with LAP4-GFP MLPCN; 610 tested, under 10 active; S. cerevisiae s288c, 520 nm autofluorescence, flow cytometry, 3 h; active compounds read high; zero means same as solvent-only cells;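 active = fluorescence span over the dose series, or activity score, above about 33, limit read from the data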
# Yeast autofl DR = TOR screen hit shows autofluorescence in yeast s288c; shares compounds with LAP4-GFP MLPCN; S. cerevisiae s288c parental, compound autofluorescence, flow cytometry, 3 h; 110 tested, under 10 active; fluorescence change (span) at 33 µM;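 active = fluorescence change span, or the activity score built from it, above 25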
# TORC1 bypass = stops wildtype yeast growth while TORC1 bypass cells still grow. AID 504456. shares compounds with LAP4-GFP MLPCN. 120 tested, under 10 active. growth rating (0-3) at 30 µM. S. cerevisiae BY4741 spot growth rating, 48-72 h; active compounds read low;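 active = growth rating at most 1 for wild type yeast while the TORC1 bypass strain still grows fully, rated 3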
# * hit, by the source's call; nt = no result shown; + = active, no number. An excerpt weighted towards active compounds, which were near 0.93% of everything screened.
SMILES,MEP2-GFP yeast,RPL19A TOR yeast,CIT2-GFP yeast,AGP1-GFP MLPCN,LAP4-GFP MLPCN,s288c autofluor,others
Cc1cccc(C(=O)NCC(=O)N2CCC2)c1,+,403,+,447*,+,nt,LAP4-GFP pick2=100;MEP2 cherry2=100;RPL19A-GFP pick2=99;CIT2 GFP CP2=104;AGP1 GFP CP2=99
CCOC(=O)N1CCc2c(sc(NC(=O)c3ccc(Cl)s3)c2C(N)=O)C1,91,86,77,87,183*,nt,LAP4-GFP pick2=125;MEP2 cherry2=96;RPL19A-GFP pick2=99;CIT2 GFP CP2=113;AGP1 GFP CP2=96
CCC(=O)Nc1ccc(NC(=O)c2cc3ccccc3o2)cc1,103,104,105,110,107,0.2,
O=C(COC(=O)c1cccc(Br)c1)NCc1ccco1,100,99,106,101,96,nt,
Cc1cc(C(=O)COC(=O)c2ccc(Cl)c(S(N)(=O)=O)c2)c(C)n1C1CC1,95,100,94,108,105,nt,
C=CCOc1ccccc1C(=O)/C=C1/C(=O)Nc2ccccc21,91,101,84,91,132,-0.4,
CCOC(=O)N1CCN(C(=O)/C(=C/c2cccs2)NC(=O)c2cccs2)CC1,97,109,104,101,109,nt,
Cc1ccccc1S(=O)(=O)Cc1ccc(C(=O)NCCCN2CCCC(C)C2)o1 (stereo not given),101,96,97,95,93,nt,
O=C(c1ccc([N+](=O)[O-])o1)N1CCN(c2nc3c(Cl)cccc3s2)CC1,95,95,95,102,128,nt,
COc1cc(C)nc(NC(=O)NC(=O)c2ccc(C(F)(F)F)cc2)n1,90,89,86,88,91,nt,
COc1ccc(NC(=O)CN2CCN(c3c(C)cc(C)cc3C)CC2)cc1,109,101,105,97,83,nt,
Nc1ccccc1C#CC(=O)c1ccccc1,118,85,96,121,228*,0.5,LAP4-GFP pick2=179*;MEP2 cherry2=143;RPL19A-GFP pick2=86;CIT2 GFP CP2=121;AGP1 GFP CP2=131
CC(=O)NN1C(=O)/C(=C\c2ccc(Br)o2)SC1=S,136,102,122,96,107,nt,
C#CCOCCOCCOCCNc1nc(N2CCN(C(=O)CCCCCCCCCCNC(=O)Cn3cc(C[C@@H](C)O)nn3)CC2)nc(N2CCN(C(=O)CCCCCCCCCCNC(=O)[C@H](CCCN=C(N)N)n3cc(C[C@@H](C)CC)nn3)CC2)n1,90,77,78,93,183*,nt,LAP4-GFP pick2=103;MEP2 cherry2=135;RPL19A-GFP pick2=94;CIT2 GFP CP2=95;AGP1 GFP CP2=108
Cc1ccc(C(=O)O)cc1N=Cc1cc(Br)cc(Br)c1O,90,80,62,79,180*,0.7,LAP4-GFP pick2=166*;MEP2 cherry2=166*;RPL19A-GFP pick2=71;CIT2 GFP CP2=139;AGP1 GFP CP2=105
CCOc1cc2c(cc1OCC)CN(CC(=O)Nc1ccccc1C(=O)NC1CC1)CC2,102,101,104,99,102,nt,
O=C(Nc1nnc(-c2ccc3c(c2)CCCC3)o1)c1ccc(Cl)cc1Cl,109,56,53,35,84,0.41,LAP4-GFP pick2=153*;MEP2 cherry2=211*;RPL19A-GFP pick2=105;CIT2 GFP CP2=161*;AGP1 GFP CP2=94
CCOc1ccc(CCNC(=O)CN2C(=O)NC3(CCCCCC3)C2=O)cc1OCC,108,99,100,101,100,nt,
CCN(CC)S(=O)(=O)c1ccc2[nH]c(=O)cc(C(=O)Nc3ccccc3N3CCCC3)c2c1,103,98,95,98,101,nt,
